From PubChem BioAssay (NCATS)
Records with an inconclusive call do not appear. A number with no mark means an inactive call. The source made the active and inactive calls. Calls follow the shape of the dose curve; as a rule, active = well fitted inhibition curve with a large enough effect; inconclusive = small, poorly fitted or top-dose-only effect; inactive = flat fitted curve, though single readings scatter.

Key:
[1] = test system: TAB113; assay: qHTS profiling for inhibitors of Plasmodium falciparum proliferation (AID 504749); also: potency is read from the fitted curve at half-maximal effect; conditions: P. falciparum in erythrocytes, SYBR Green DNA, 72 h; series mostly up to 28.7 µM
In short: (§1)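 In a 72 h erythrocytic culture (37 C, humidified, 5% CO2) at 2.5% hematocrit and 0.3% starting parasitemia, compounds were tested; SYBR Green I in detergent lysis buffer stained parasite DNA overnight.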

[2] = test system: TAB165; assay: as above; conditions: P. falciparum in erythrocytes, SYBR Green DNA, 72 h; series mostly up to 28.7 µM
In short: as §1

[3] = test system: CRL-7250; assay: Cytotoxic Profiling of Annotated Libraries Using Quantitative High-Throughput Screening (AID 1296008); conditions: Five cell lines viability, CellTiter-Glo ATP luminescence, 48-72 h; max response: stronger effect = lower value; also: potency is read from the fitted curve at half-maximal effect; as to max response: % is scaled to controls: 0 for no effect and ±100 for the full control effect
In short: (§2)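 Cytotoxicity was measured as CellTiter-Glo ATP luminescence, read after 10 min at room temperature. Compound treatment of the cells lasted 48 or 72 hr at 37 degrees Celsius in a qHTS format.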

[4] = test system: HEK293; assay: as above; conditions: Five cell lines viability, CellTiter-Glo ATP luminescence, 48-72 h; max response: stronger effect = lower value
In short: as §2

[5] = test system: KB-3-1; assay: as above; conditions: Five cell lines viability, CellTiter-Glo ATP luminescence, 48-72 h; max response: stronger effect = lower value
In short: as §2

[6] = test system: NIH3T3; assay: as above; conditions: Five cell lines viability, CellTiter-Glo ATP luminescence, 48-72 h; max response: stronger effect = lower value
In short: as §2

[7] = test system: HEK293T; assay: qHTS assay to identify novel small-molecules to repurpose for Merkel cell carcinoma treatment (AID 1296009); conditions: MCC and control cell lines, CellTiter-Glo viability, 72 h; at 44.8 µM (top of the series) unless noted
In short: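 Cell viability measured by CellTiter-Glo following 72 hr compound treatment at 37 degree celsius, with NPC and MIPE libraries tested in 8- and 11-point concentration series.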

[8] = test system: W2; assay: qHTS profiling for inhibitors of Plasmodium falciparum proliferation (AID 504749); also: potency is read from the fitted curve at half-maximal effect; conditions: P. falciparum in erythrocytes, SYBR Green DNA, 72 h; series mostly up to 28.7 µM
In short: as §1

[9] = test system: HaCat; assay: Cytotoxic Profiling of Annotated Libraries Using Quantitative High-Throughput Screening (AID 1296008); conditions: Five cell lines viability, CellTiter-Glo ATP luminescence, 48-72 h; max response: stronger effect = lower value; also: potency is read from the fitted curve at half-maximal effect; as to max response: % is scaled to controls: 0 for no effect and ±100 for the full control effect
In short: as §2
Also: nearly all actives have a fitted effect of over 60% in size.

| Compound | Potency [1] | Potency [2] | max response [3] | outcome [4] | max response [5] | max response [6] | outcome [7] | Potency [8] | max response [4] | outcome [3] | Potency [3] | Potency [4] | max response [9] |
| --- | --- | --- | --- | --- | --- | --- | --- | --- | --- | --- | --- | --- | --- |
| CCN(CC)CCOC(=O)C1(c2ccccc2)CCCC1 | 0.005 µM (active) | inactive | -4.97% | inactive | 1.37% | 2.7% | inactive | – | – | – | – | – | – |
| Nc1ccc(S(=O)(=O)NCc2ccccc2)cc1 | inactive | inactive | -13.3% | – | -2.49% | -0.659% | – | inactive | 3.66% | – | – | – | – |
| O=C1C(O)=C(O)C(=O)C(O)=C1O | inactive | inactive | -21.8% | inactive | -3.2% | -17.6% | inactive | – | – | – | – | – | – |
| CCCCCCCC/C=C\CCCCCCCCN | inactive | inactive | – | – | -6.06% | -3% | – | inactive | -3.13% | inactive | – | – | – |
| Cc1cccc(C)c1NC(=O)CN1CCCCCC1 | inactive | inactive | – | – | 2.19% | 1.11% | – | – | 2.2% | inactive | – | – | – |
| CCCc1ncc(C[n+]2ccccc2C)c(N)n1 | inactive | inactive | – | – | 2.61% | 2.55% | – | inactive | -18.1% | inactive | – | – | – |
| CCOC(=O)c1c(N)sc2c1CCN(Cc1ccccc1)C2 | 11.2 µM (active) | 5.01 µM (active) | – | – | -15.4% | – | – | 4.78 µM (active) | – | – | 18.8 µM (active) | 11.9 µM (active) | – |
| O=C(O)CCc1nc2ccccc2[nH]1 | – | 7.94 µM (active) | -5.04% | – | – | -8.19% | – | – | -3.96% | – | – | – | -3% |
